# Measured values as given in PubChem BioAssay.
# Values joined by “and” are separate entries in the source; they are usually repeats but may differ in a detail not shown here. Equal values may be shown once. Active and inactive are the calls of the source. Cut-off read from the data, not from the text of the source, unless noted: active = nuclear beta-catenin stimulation mostly above about 4.2% (no sharp cut-off); inactive = mostly below about 10%.
# Tests used:
# [1] = P. berghei load reduction in hepatocytes – cell-based, HepG2, luciferase luminescence, HepG2 viability, primary screen (AID 624349; in the data active = parasite load remaining mostly below about 12%, no sharp cut-off; inactive = mostly above about 10%;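 note: 100% = mean of DMSO negative control wells on the same plate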); settings: P. berghei liver stage in HepG2, luciferase luminescence, concentration not given here; parasite load remaining: stronger effect = lower value; viability: measured here: HepG2 viability without parasites
# [2] = Wnt pathway potentiators raising nuclear beta-catenin – imaging, WNT3A-conditioned medium, mouse C2C12, NPC library, primary screen (AID 1117326); settings: stronger effect = higher value
# [3] = stimulators of insulin release from INS-1E, primary screen, cell-based, 5 mM glucose, NPC library (AID 1117329;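 active = compound raises insulin release from rat beta cells at 5 mM glucose, no numeric limit stated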); settings: rat INS-1E insulin secretion, at 10 µM, stronger effect = higher value
# [4] = growth inhibition of GSK3B-pretreated HCT116 cells – cell-based, CellTiter-Glo, 0.2 to 20 µM (AID 1117336;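 active = compounds lowering colon cancer cell viability after pretreatment blocking the GSK3B kinase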); settings: HCT116 viability after GSK3B inhibitor, at 20 µM, stronger effect = higher value
# [5] = inhibition of endothelial tube formation, primary screen, imaging, VEGF stimulated, CD31 staining, tube area, NPC library (AID 1117340;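 active = compound that reduces growth-factor-driven endothelial tube area in a mixed cell culture, no cutoff stated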); settings: VEGF-stimulated ADSC/ECFC co-culture, at 10 µM, stronger effect = higher value
# [6] = GLP1 release stimulators, primary, NCI-H716, NPC library (AID 1117341;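 active = compound raises GLP1 secretion from the human gut endocrine cells, with no numeric limit stated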); settings: NCI-H716 cells, at 10 µM, stronger effect = higher value
# [7] = HCT116 colon cancer cell growth inhibition, primary screen, CellTiter-Glo luminescence, NPC library (AID 1117342;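 active = compounds that lower survival of HCT116 colon cancer cells in the luminescence readout, no numeric limit stated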); settings: at 20 µM (top of the series)
# [8] = reduced SW480 viability measured with CellTiter-Glo, NPC library, primary (AID 1117343;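 active = compounds that lower viability of the colon cancer cells in the luminescence readout, with no numeric limit stated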); settings: CellTiter-Glo luminescence; at 20 µM (top of the series)
# [9] = NPC library primary testing for decreased DLD-1 cell viability via CellTiter-Glo (AID 1117346;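 active = compounds that lower survival of DLD-1 colon cancer cells in the luminescence readout, no cutoff given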); settings: DLD-1 viability, CellTiter-Glo luminescence; at 20 µM (top of the series)
# [10] = EMT-state selective cytotoxicity in co-culture – imaging, PC-3E GFP, TEM4-18 mCherry, primary screen (AID 1345086;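 active = compounds killing one labelled cell type while sparing the other, by normalised counts and ratio limits, not self-fluorescent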;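 for all read-outs here: cells exposed to compound for 72 h before imaging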;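 for red/green cell ratio (normalised): normalised mesenchymal count divided by normalised epithelial count so high means epithelial killing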); settings: PC-3E GFP / TEM4-18 mCherry co-culture, imaging cell counts, at 1 µM; for red/green cell ratio (normalised): actives lie on both sides
# [11] = system: Aerobactin synthetase IucA (Klebsiella pneumoniae hvKP1); test: IucA enzyme inhibition, primary screen, biochemical, Spectrum library (AID 1346200; call rule not given here;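 note: 100% = wells without compound and 0% = wells lacking enzyme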); settings: malachite green pyrophosphate, A620, at 8 µM, stronger effect = lower value
# [12] = viability loss with induced miR-34 in A549 – imaging, A549 dox-inducible miR-34, nuclei and caspase counts, primary screen (AID 1347080;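 active = compounds whose cell count with miR-34 switched on is under 0.7 times the count with it off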); settings: A549 miR-34 inducible, Hoechst nuclei count, 48 h
# [13] = biological target: NAD(+) hydrolase SARM1 (Homo sapiens) (UniProt Q6SZW1); test: blocking NAD cleavage by SARM1 SAM-TIR – cell lysate, NAD-Glo luminescence (AID 1508614;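 active = compound whose remaining NAD level is above about 45 nM, limit read from the data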;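 note: higher remaining NAD means stronger inhibition of SARM1 NADase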); settings: SAM-TIR HEK293T lysate NADase, at 1 µM, stronger effect = higher value
# [14] = galactose survival enhancers in mitochondrial complex I cybrids – cell-based, galactose medium, ATP luminescence, primary screen (AID 1645843;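 active = z-score of at least 1.8 in each of two replicates, scored against plate mean and spread of sample wells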;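 note: positive z means more ATP and so rescue of galactose-driven cybrid death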); settings: complex I mutant cybrid cells, 72 h, stronger effect = higher value
# [15] = MELAS cybrid and Rieske KO viability enhancers – cell-based, MELAS cybrids, Rieske KO mouse fibroblasts, CellTiter-Glo, primary screen (AID 1508586;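 active = mean z-score across replicates of 1.96 or higher in either the MELAS or the Rieske mutant cell line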;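 note: z relative to plate mean and SD of compound and empty wells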); settings: low glucose
# [16] = biological target: Mitogen-activated protein kinase 7 (Homo sapiens) (UniProt Q13164); test: Gal4-ERK5 driven luciferase induction – cell-based, HTS, primary screen (AID 1508626;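 active = luciferase signal above three times the same-plate solvent-only control wells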;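 note: luciferase driven by Gal4-ERK5 fusion binding five Gal4 sites before minimal TATA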); settings: HeLa Gal4-ERK5 transactivation, 18 h, at 5 µM, stronger effect = higher value
# [17] = yeast 75Q aggregation reduction – 75Q-TubU reporter (AID 1593); settings: Yeast 75Q polyglutamine aggregation reporter
# [18] = blockers of cytochrome c efflux from mitochondria – biochemical, purified mitochondria (AID 1603); settings: stronger effect = lower value;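 note: mouse liver mitochondria challenged with calcium chloride; signal normalized to the plate average as 100%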
# [19] = polyglutamine aggregate formation blockers (AID 1604); settings: polyglutamine-induced protein aggregation inhibition assay; stronger effect = higher value; tested at 2.5 µM
# [20] = measured here: epithelial PC-3E GFP cell survival
# [21] = measured here: mesenchymal TEM4-18 mCherry cell survival
# [22] = measured here: total cells without miR-34 induction
# [23] = measured here: relative caspase fold change +Dox/-Dox
# [24] = measured here: total cells with miR-34 induction, stronger effect = lower value
# [25] = MELAS cybrid survival, CellTiter-Glo 48 h, stronger effect = higher value
# [26] = Rieske KO mouse fibroblast survival, CellTiter-Glo 72 h
# Mitogen-activated protein kinase 7 (Homo sapiens), sequence (Q13164 whole entry, looked up, the tested form may be a part): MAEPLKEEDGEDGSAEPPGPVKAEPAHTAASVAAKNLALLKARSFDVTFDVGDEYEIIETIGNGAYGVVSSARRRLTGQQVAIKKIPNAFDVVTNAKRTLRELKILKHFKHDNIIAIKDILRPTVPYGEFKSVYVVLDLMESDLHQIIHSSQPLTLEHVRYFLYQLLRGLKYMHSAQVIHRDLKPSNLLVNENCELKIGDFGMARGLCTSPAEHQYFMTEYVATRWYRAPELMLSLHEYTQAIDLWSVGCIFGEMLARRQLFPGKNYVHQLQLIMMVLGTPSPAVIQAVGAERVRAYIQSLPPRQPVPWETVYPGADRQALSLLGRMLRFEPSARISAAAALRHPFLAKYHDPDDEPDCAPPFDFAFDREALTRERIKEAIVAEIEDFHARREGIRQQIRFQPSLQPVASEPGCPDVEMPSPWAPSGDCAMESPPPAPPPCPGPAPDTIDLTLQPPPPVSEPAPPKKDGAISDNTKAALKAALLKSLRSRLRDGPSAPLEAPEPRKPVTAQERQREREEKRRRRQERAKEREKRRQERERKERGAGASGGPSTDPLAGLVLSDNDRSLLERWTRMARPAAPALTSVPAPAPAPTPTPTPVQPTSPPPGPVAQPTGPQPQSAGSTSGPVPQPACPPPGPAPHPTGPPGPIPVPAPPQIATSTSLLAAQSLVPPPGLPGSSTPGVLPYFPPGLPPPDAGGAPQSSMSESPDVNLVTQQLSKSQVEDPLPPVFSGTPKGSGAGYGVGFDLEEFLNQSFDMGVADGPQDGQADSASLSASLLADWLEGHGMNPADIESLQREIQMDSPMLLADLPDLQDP
# NAD(+) hydrolase SARM1 (Homo sapiens), sequence (Q6SZW1 whole entry, looked up): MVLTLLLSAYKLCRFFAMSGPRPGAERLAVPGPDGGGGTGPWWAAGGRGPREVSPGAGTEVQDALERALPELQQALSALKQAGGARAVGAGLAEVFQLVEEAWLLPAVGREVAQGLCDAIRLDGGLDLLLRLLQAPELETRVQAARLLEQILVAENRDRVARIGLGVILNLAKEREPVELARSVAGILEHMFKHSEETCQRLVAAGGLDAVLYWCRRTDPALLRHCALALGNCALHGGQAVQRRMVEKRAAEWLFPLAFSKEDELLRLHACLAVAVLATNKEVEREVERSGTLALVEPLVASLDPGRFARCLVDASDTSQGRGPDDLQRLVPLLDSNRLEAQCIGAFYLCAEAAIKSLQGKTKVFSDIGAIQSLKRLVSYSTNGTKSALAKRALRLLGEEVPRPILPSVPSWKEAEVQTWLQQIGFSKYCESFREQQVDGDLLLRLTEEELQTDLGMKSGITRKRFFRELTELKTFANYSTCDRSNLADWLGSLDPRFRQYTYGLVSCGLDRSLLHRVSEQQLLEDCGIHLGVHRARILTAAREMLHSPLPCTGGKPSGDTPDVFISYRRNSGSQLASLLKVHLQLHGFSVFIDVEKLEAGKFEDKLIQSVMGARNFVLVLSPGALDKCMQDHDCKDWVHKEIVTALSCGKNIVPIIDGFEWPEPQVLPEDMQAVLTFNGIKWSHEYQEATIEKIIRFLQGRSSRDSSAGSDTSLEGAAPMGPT
compound,measurement,setting,value
CC[C@]1(O)CC[C@H]2[C@@H]3CCC4=CCCC[C@@H]4[C@H]3CC[C@@]21C,parasite load remaining,[1],95.1% (inactive)
same,viability,[1],75.2%
same,nuclear beta-catenin stimulation,[2]; at 10 µM,8.1% (inactive)
same,nuclear beta-catenin stimulation,"[2]; stimulation, at 2 µM",0.5%
same,insulin secretion stimulation,[3],1.8% (inactive)
same,viability decrease,[4],70.7% (active)
same,tube area decrease,[5],66.4% (active)
same,GLP1 secretion stimulation,[6],2.3% (inactive)
same,inhibition of viability,[7],64.1% (active)
same,viability decrease (inhibition),[8],97.8% (active)
same,viability decrease (inhibition),[9],73% (active)
NN=C(N)N,nuclear beta-catenin stimulation,[2]; at 10 µM,0.8% (inactive)
same,nuclear beta-catenin stimulation,"[2]; stimulation, at 2 µM",6.5%
same,insulin secretion stimulation,[3],1.9% (inactive)
same,viability decrease,[4],-34.7% (inactive)
same,tube area decrease,[5],-0.5% (inactive)
same,GLP1 secretion stimulation,[6],-3.5% (inactive)
same,inhibition of viability,[7],0.63% (inactive)
same,viability decrease (inhibition),[8],20.2% (inactive)
same,viability decrease (inhibition),[9],-6% (inactive)
same,red/green cell ratio (normalised),"[10]; counts scaled to control wells, 1 = unselective",0.96 (inactive) and 0.91 (inactive)
same,normalised cell number,[10]; [20],1.02 and 1.25
same,normalised cell number,[10]; [21],0.98 and 1.14
same,activity remaining,[11],107% (inactive)
same,cell count,[12]; [22],10500 and 9550 and 9270
same,remaining NAD,[13],10 nM (inactive)
same,z-score,[14],0.575 (inactive) and 0.155 (inactive) and 0.34 (inactive)
CN(C)C(=O)Oc1cc(OC(=O)N(C)C)cc(C(O)CNC(C)(C)C)c1 (configuration not stated),parasite load remaining,[1],140% (inactive) and 77.2% (inactive) and 45.2% (inactive)
same,viability,[1],97.8% and 75.7% and 103%
same,nuclear beta-catenin stimulation,[2]; at 10 µM,0.1% (inactive)
same,nuclear beta-catenin stimulation,"[2]; stimulation, at 2 µM",4.2%
same,insulin secretion stimulation,[3],0.9% (inactive)
same,viability decrease,[4],-5.7% (inactive)
same,tube area decrease,[5],-4% (inactive)
same,GLP1 secretion stimulation,[6],12.7% (inactive)
same,inhibition of viability,[7],-0.23% (inactive)
same,viability decrease (inhibition),[8],-17% (inactive)
same,viability decrease (inhibition),[9],-13% (inactive)
same,red/green cell ratio (normalised),[10],0.71 (inactive)
same,normalised cell number,[10]; [20],1.3
same,normalised cell number,[10]; [21],0.92
same,activity remaining,[11],118% (inactive)
same,fold change,[12]; stronger effect = lower value,0.804 (inactive) and 0.911 (inactive) and 0.913 (inactive)
same,fold change,[12]; [23],1.26 and 0.519 and 1.12
same,cell count,[12]; [24],8290 and 8600 and 10000
same,cell count,[12]; [22],10300 and 9440 and 11000
same,z-score,[15]; [25],-0.119 (inactive) and 0.142 (inactive) and -0.358 (inactive)
same,z-score,[15]; [26],-0.285 and -0.41 and -0.25
same,remaining NAD,[13],10 nM (inactive)
same,luciferase signal,[16],80 AU (inactive)
same,z-score,[14],0.805 (inactive)
C=C1C[C@@H]2[C@H](CC[C@]3(C)C(=O)CC[C@@H]23)[C@@]2(C)C=CC(=O)C=C12,parasite load remaining,[1],41% (inactive)
same,viability,[1],86.7%
same,nuclear beta-catenin stimulation,[2]; at 10 µM,2.3% (inactive)
same,nuclear beta-catenin stimulation,"[2]; stimulation, at 2 µM",-0.3%
same,insulin secretion stimulation,[3],12.9% (inactive)
same,viability decrease,[4],2.6% (inactive)
same,tube area decrease,[5],6.3% (inactive)
same,GLP1 secretion stimulation,[6],8.3% (inactive)
same,inhibition of viability,[7],-12.1% (inactive)
same,viability decrease (inhibition),[8],24.7% (inactive)
same,viability decrease (inhibition),[9],-20.4% (inactive)
same,z-score,[15]; [25],0.961 (inactive)
same,z-score,[15]; [26],0.0493
same,remaining NAD,[13],10 nM (inactive)
same,luciferase signal,[16],60 AU (inactive)
CC1(C)C(C=C(Cl)Cl)C1C(=O)OC(C#N)c1cccc(Oc2ccccc2)c1 (configuration not stated),nuclear beta-catenin stimulation,[2]; at 10 µM,0.7% (inactive)
same,nuclear beta-catenin stimulation,"[2]; stimulation, at 2 µM",-1%
same,insulin secretion stimulation,[3],8.1% (inactive)
same,viability decrease,[4],1.2% (inactive)
same,tube area decrease,[5],-7.9% (inactive)
same,GLP1 secretion stimulation,[6],4.4% (inactive)
same,inhibition of viability,[7],40.5% (inactive)
same,viability decrease (inhibition),[8],27.7% (inactive)
same,viability decrease (inhibition),[9],23.2% (active)
same,red/green cell ratio (normalised),[10],0.82 (inactive)
same,normalised cell number,[10]; [20],1.16
same,normalised cell number,[10]; [21],0.96
same,fold change,[12]; stronger effect = lower value,0.936 (inactive) and 0.968 (inactive)
same,fold change,[12]; [23],1.17 and 1.27
same,cell count,[12]; [24],7700 and 5600
same,cell count,[12]; [22],8230 and 5790
same,remaining NAD,[13],10 nM (inactive)
CN1CCN(C(=O)O[C@H]2c3nccnc3C(=O)N2c2ccc(Cl)cn2)CC1,parasite load remaining,[1],62.4% (inactive)
same,viability,[1],93.7%
same,nuclear beta-catenin stimulation,[2]; at 10 µM,-0.9% (inactive)
same,nuclear beta-catenin stimulation,"[2]; stimulation, at 2 µM",-0.8%
same,insulin secretion stimulation,[3],2.3% (inactive)
same,viability decrease,[4],2.2% (inactive)
same,tube area decrease,[5],-7.8% (inactive)
same,GLP1 secretion stimulation,[6],-0.8% (inactive)
same,inhibition of viability,[7],-1.1% (inactive)
same,viability decrease (inhibition),[8],5.5% (inactive)
same,viability decrease (inhibition),[9],-2.6% (inactive)
same,red/green cell ratio (normalised),[10],0.85 (inactive)
same,normalised cell number,[10]; [20],1.07
same,normalised cell number,[10]; [21],0.91
same,activity remaining,[11],110% (inactive)
same,fold change,[12]; stronger effect = lower value,0.943 (inactive) and 0.981 (inactive)
same,fold change,[12]; [23],1.01 and 4.25
same,cell count,[12]; [24],9050 and 10100
same,cell count,[12]; [22],9590 and 10300
same,remaining NAD,[13],10 nM (inactive)
same,luciferase signal,[16],40 AU (inactive)
same,z-score,[14],0.52 (inactive)
Nc1ccncc1,score,[17],1.34
same,cytochrome c release ratio,[18],0.88
same,inhibition of aggregation,[19],-27.8%
same,parasite load remaining,[1],151% (inactive) and 61% (inactive)
same,viability,[1],71.5% and 95.5%
same,nuclear beta-catenin stimulation,[2]; at 10 µM,-0.9% (inactive)
same,nuclear beta-catenin stimulation,"[2]; stimulation, at 2 µM",0.7%
same,insulin secretion stimulation,[3],0% (inactive)
same,viability decrease,[4],-0.55% (inactive)
same,tube area decrease,[5],-8.7% (inactive)
same,GLP1 secretion stimulation,[6],2.4% (inactive)
same,inhibition of viability,[7],1.7% (inactive)
same,viability decrease (inhibition),[8],11.9% (active)
same,viability decrease (inhibition),[9],-6.35% (inactive)
same,red/green cell ratio (normalised),[10],0.8 (inactive)
same,normalised cell number,[10]; [20],1.23
same,normalised cell number,[10]; [21],0.99
same,activity remaining,[11],105% (inactive)
same,remaining NAD,[13],10 nM (inactive)
same,luciferase signal,[16],32 AU (inactive)
same,z-score,[14],0.855 (inactive) and 0.215 (inactive)
c1ccc(N2CCNCC2)cc1,nuclear beta-catenin stimulation,[2]; at 10 µM,0.1% (inactive)
same,nuclear beta-catenin stimulation,"[2]; stimulation, at 2 µM",-0.6%
same,insulin secretion stimulation,[3],3.1% (inactive)
same,viability decrease,[4],3.7% (inactive)
same,tube area decrease,[5],-2.6% (inactive)
same,GLP1 secretion stimulation,[6],-0.5% (inactive)
same,inhibition of viability,[7],10.5% (inactive)
same,viability decrease (inhibition),[8],0.3% (inactive)
same,viability decrease (inhibition),[9],-5.9% (inactive)
same,red/green cell ratio (normalised),[10],1.17 (inactive)
same,normalised cell number,[10]; [20],0.95
same,normalised cell number,[10]; [21],1.12
C#CCN(C)[C@H](C)Cc1ccccc1,nuclear beta-catenin stimulation,[2]; at 10 µM,-2% (inactive)
same,nuclear beta-catenin stimulation,"[2]; stimulation, at 2 µM",0.7%
same,insulin secretion stimulation,[3],1.2% (inactive)
same,viability decrease,[4],1.9% (inactive)
same,tube area decrease,[5],-3.8% (inactive)
same,GLP1 secretion stimulation,[6],1.9% (inactive)
same,inhibition of viability,[7],6.37% (inactive)
same,viability decrease (inhibition),[8],10.9% (inactive)
same,viability decrease (inhibition),[9],8.8% (inactive)
same,z-score,[15]; [25],-1.17 (inactive) and -0.00892 (inactive)
same,z-score,[15]; [26],-0.0749 and -0.112
same,remaining NAD,[13],10 nM (inactive)
same,z-score,[14],1.24 (inactive) and 0.63 (inactive)
CN1C(=O)CN=C(c2ccccc2)c2cc([N+](=O)[O-])ccc21,parasite load remaining,[1],83.1% (inactive)
same,viability,[1],68.8%
same,nuclear beta-catenin stimulation,[2]; at 10 µM,0.5% (inactive)
same,nuclear beta-catenin stimulation,"[2]; stimulation, at 2 µM",0.9%
same,insulin secretion stimulation,[3],-0.2% (inactive)
same,viability decrease,[4],-4.25% (inactive)
same,tube area decrease,[5],-18.8% (inactive)
same,GLP1 secretion stimulation,[6],3.3% (inactive)
same,inhibition of viability,[7],-16.9% (inactive)
same,viability decrease (inhibition),[8],18.1% (inactive)
same,viability decrease (inhibition),[9],1.05% (inactive)
same,fold change,[12]; stronger effect = lower value,0.947 (inactive)
same,fold change,[12]; [23],1.19
same,cell count,[12]; [24],9100
same,cell count,[12]; [22],9610
same,z-score,[14],0.65 (inactive)
